An excerpt weighted towards active compounds, which were near 7.8% of everything screened.
NOMO-1 viab – STK33 inhibitor candidate reducing NOMO-1 cell viability; inhibition, % (no concentration beside the values); NOMO-1 AML viability, CellTiter-Glo luminescence, 72 h; 37,000 tested, 7.5% active; in the data active = inhibition above about 80%
MITF inhib – blocks MITF activity; TRPM1 promoter luciferase, luminescence, 24 h; inhibition, % (no concentration beside the values); 37,000 tested, 0.28% active; AID 2240; in the data active = inhibition above about 85%;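 note: human melanocyte line stably carrying TRPM1 promoter luciferase reporter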
Hedgehog inh – Sonic Hedgehog pathway inhibition; Shh-LIGHT2 Gli-luciferase reporter, 30 h; inhibition, % (no concentration beside the values); 22,000 tested, 2.1% active;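 active = mean inhibition across valid replicates above about 65%, limit read from the data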;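 note: pathway switched on by Shh-conditioned medium diluted 1 in 25 in low serum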
PD-1 reverse act – activators reversing PD-1 mediated T-cell inhibition; AID 2316; 29,000 tested, under 10 active; primary human CD4 T cells, PD-L1 beads, CellTiter-Glo 96 h; activation, % (concentration not given with the values); call rule not given here;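 note: 0% = median vehicle wells and 100% = positive control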
* marks the source's active call; other numbers are inactive results; ? = inconclusive; . = no result given; ! = not active in a repeat.

SMILES | NOMO-1 viab | MITF inhib | Hedgehog inh | PD-1 reverse act
CCCCN1C(=O)C(O)(CC(=O)c2ccccn2)c2ccccc21 (configuration not stated) | 125* | -3 | . | -1
C[C@@H]1CN([C@@H](C)CO)C(=O)c2cccc(NC(=O)Nc3ccc(F)cc3)c2O[C@H]1CN(C)S(=O)(=O)c1ccc(Cl)cc1 | 24 | 9 | 4 | .
C[C@H](CO)N1C[C@H](C)[C@H](CN(C)CC2CCCCC2)Oc2ccc(NC(=O)Nc3ccc(F)cc3)cc2C1=O | 13 | -3 | . | .
CCN(CC)c1c(C#N)c(SCC(=O)c2cccs2)cc2c1CCCC2 | 45 | 8 | 81* | -2
C[C@@H]1CN([C@@H](C)CO)C(=O)c2cc(NC(=O)Nc3ccc(C(F)(F)F)cc3)ccc2O[C@@H]1CN(C)C(=O)Nc1ccc(C(F)(F)F)cc1 | 114* | 50 | 31 | -6
C[C@@H]1CN([C@H](C)CO)C(=O)c2cc(NC(=O)Nc3ccc(F)cc3)ccc2O[C@H]1CN(C)CC1CCCCC1 | 52 | -5 | 17 | 1
Cc1ccc(S(=O)(=O)N2Cc3ccccc3C(C)CC23CCCCC3)cc1 (configuration not stated) | 88* | -6 | -39 | 0
C[C@@H]1CN([C@@H](C)CO)C(=O)c2cc(NC(=O)C3CCCCC3)ccc2O[C@@H]1CN(C)Cc1ccc(C(=O)Nc2ccccc2N)cc1 | 109* | 2 | . | -2
CC12CC3CC(C1)CC(NC(=O)c1ccc(Cl)cc1Cl)(C3)C2 | 115* | 34 | -60 | -1
C[C@@H]1CN([C@H](C)CO)C(=O)c2cccc(NC(=O)C3CCOCC3)c2O[C@H]1CN(C)Cc1ccc(Cl)c(Cl)c1 | 30 | 1 | 70* | -4
C[C@H]1CN([C@@H](C)CO)C(=O)c2cc(NC(=O)Nc3ccc4c(c3)OCO4)ccc2O[C@@H]1CN(C)Cc1ccc(C(F)(F)F)cc1 | 11 | 7 | 4 | 2
COc1ccc(-c2nc(SCC(=O)Nc3cccc(F)c3)n[nH]2)cc1 | 22 | 8 | . | .
CC1CCC/C=C/C(=O)c2c(O)cc(O)cc2CC(=O)O1 (configuration not stated) | 108* | 38 | 7 | -14
C[C@H](CO)N1C[C@H](C)[C@H](CN(C)Cc2ccc3c(c2)OCO3)Oc2c(NC(=O)Nc3ccc4c(c3)OCO4)cccc2C1=O | ? | -14 | -54 | 1
CC(C)C[C@@H](/C=C/S(C)(=O)=O)NC(=O)[C@H](CC(C)C)NC(=O)[C@H](CC(C)C)NC(=O)OCc1ccccc1 | 98* | 75 | 47 | -53
COc1c(-c2coc3cc4c(cc3c2=O)CC(O)C(C)(C)O4)ccc2c1C=CC(C)(C)O2 (configuration not stated) | 102* | 99* | 91* | .
C[C@@H]1CN([C@@H](C)CO)C(=O)c2cc(NC(=O)Nc3ccc(C(F)(F)F)cc3)ccc2O[C@@H]1CN(C)Cc1ccc(Oc2ccccc2)cc1 | 117* | 27 | . | -14
OCCN1CCN(C(=S)NCc2ccco2)CC1 | 3 | -8 | . | 2
O=C(CCS(=O)(=O)c1nc(-c2ccccc2)cc(C(F)(F)F)n1)Nc1ccc(Cl)cc1Cl | 126* | 10 | . | -16
C[C@@H]1CN([C@H](C)CO)C(=O)Cc2cc(NC(=O)CCCCCC(=O)Nc3ccccc3N)ccc2O[C@H]1CN(C)Cc1ccc2c(c1)OCO2 | 49 | -16 | . | 0
C[C@@H]1CCCCO[C@@H](CN(C)Cc2ccc(Cl)c(Cl)c2)[C@@H](C)CN([C@H](C)CO)C(=O)c2cc(NC(=O)Cc3ccccc3)ccc2O1 | 102* | 59 | . | -1
Cc1nc(-c2cc(C#N)c(SCCC(=O)OC(C)(C)C)nc2C)cs1 | 36 | -52 | -24 | 1
Cc1cc(C(=O)Nc2cccc3c2O[C@H](CN(C)Cc2ccc(C(=O)Nc4ccccc4N)cc2)[C@H](C)CN([C@H](C)CO)C3=O)n(C)n1 | 127* | 6 | . | -2
C[C@@H]1CN([C@H](C)CO)C(=O)c2cccc(NC(=O)Nc3cccc4ccccc34)c2O[C@@H]1CN(C)Cc1ccc(C(=O)O)cc1 | 6 | -1 | -8 | 2
C[C@@H]1CN([C@@H](C)CO)C(=O)c2cccc(NC(=O)Nc3ccc(C(F)(F)F)cc3)c2O[C@H]1CN(C)C(=O)NC1CCCCC1 | 73 | 26 | -32 | -3
SMILES | NOMO-1 viab | MITF inhib | Hedgehog inh | PD-1 reverse act
NC(=O)CSc1nnc(-c2cccs2)n1-c1ccccc1 | 0 | 3 | . | .
C[C@@H]1CN([C@@H](C)CO)C(=O)Cc2cc(NC(=O)Nc3ccccc3)ccc2O[C@@H]1CN(C)S(=O)(=O)c1ccccc1 | 53 | 2 | -10 | .
CCOC(=O)c1c(CN2CCCCC2)n(-c2ccccc2)c2cc(Br)c(OC)cc12 | 40 | 3 | -8 | -1
COc1ccc(CN2C(=O)C(O)(CC(=O)c3ccco3)c3ccccc32)cc1OC (configuration not stated) | 118* | 1 | . | .
C[C@H]1CN([C@@H](C)CO)C(=O)Cc2cc(NS(=O)(=O)c3ccc(Cl)cc3)ccc2O[C@H]1CN(C)CC1CCCCC1 | 135* | 47 | 23 | -12
Cc1cccc(N2C(=O)c3ccc(C(=O)Nc4c[nH]c(=O)[nH]c4=O)cc3C2=O)c1C | -13 | -27 | -15 | 0

Screening results deposited in PubChem by Broad Institute.
